The assay relates to RXRa DBDmut IVT, anti-RXR (DBD mutation: RXRa K156A/R161A, NR concentration 90 nM). Description: PBM binding z-score (relative to random genomic background probes); higher = stronger binding; sequences stand for … in GC…GCGATTGACAGCGTAGAATGAAGG
The method in brief:
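Binding buffer was PBS pH 7.4 with 2% milk, 0.02% Triton X-100, 1 mM DTT, 0.2 mg/mL BSA and 0.4 mg/ml salmon testes DNA. In it, ligand-free nuclear receptor dimers were incubated 1 h on custom Agilent 4×180K protein-binding microarrays carrying double-stranded probes. Antibodies against each partner (one per run) detected binding, and z-scores were calculated against random background probes after regression normalization of scanned fluorescence.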
In turn, AATATTAGTTGAGACGAGGGCAACCGATAGGTTG showed a PBM binding z-score of 0.47.
The sequence TCGAGTAGGTTAGGGTCATTCAGAATGGCGTCGA returned a PBM binding z-score of 2.11.
To TAGCCTAGGTAATTCAGGGGCCAGTATAGAAAGC belongs -0.687; to CAAACTAGGTCAAGGTCGAAGTCGGTTTGTGCCA, 2.45.
To AATACACGGTCATCGTAGGCCAGAGTACGCACAG belongs 0.479.
The value for CGGACTAGGTCAAGGACAGTGAATCTCCGCACGC was 1.29.
In the case of CATACAGGGTCAGCTACGCCAGAGTAGGGACGGC, the PBM binding z-score came out at 1.69.
To AGAACGAGGGCGCGCTGAGTTGATAGCAGAGTAG belongs 0.991.
As to CGTCAAAGTTCAACTAGGGTAACGTAAAGCACGC, the PBM binding z-score came to 4.69.
On to GCTCGGAGGAAAAGGTCAGAGCTTTGTCCGTAGA, for which the PBM binding z-score is -0.162.
The value for CCTTACGTGTCAAGGTTATAGCACGGGTGGTACG was -0.145; that for CCTCCTAGGTCAATGGTCAGCTAAAGCAGCTCGC was 1.03; that for CCGACTGGGGCATAAAGGTTACCATACCATCCGG was -0.788.
With TCTGCTAGGTCAGTTGGTCAGCTACCGAGCTGCC, the PBM binding z-score is 0.34.
To GCTTGTAGATCAGGGTTAAGAAAGACTAAGCTAA belongs 0.053.
To TGATATAGGTAATACAGGTGAAAGTCGGCATCTA belongs -0.27; to TCTTGTAGATCAGCATGTTAAGAAAGCTGGCCAA, 0.518.
The value for CGAACTAGGTTATTGACAGGACAGTGAATAGTAA was 0.59; that for ATCGAAAGGTCGACGAGGTGACTATACACCGTTT was 1.17.
GCTGCTAGGTCAGGGTGGTCAGCTAACGGGTACG: the PBM binding z-score came out at 0.223.
In the case of ACTAGCAGGCCCAGTTTGGGTCACTCAAACAAAG, the PBM binding z-score was -0.882.
To AGAATGAGGTTACCAAATATCAGGGAAACGCTTG belongs 1.24.
To ACTCGGAGGACAAAGGTCAGAGCAACGCCAGTGA belongs 1.26; to GCTGCTAGGTCAACTGATTGTCAGCTAAAGCTCG, 1.3.
The value for GCGACTGGGGCAAAGCAAGTTACCATAAGGTTGG was -0.247; that for AGAATGAGGTTAATAAGATCAGGGAATTGCGGTC was 1.16.
As for ATCCCTAGGTAAAGATAGTTCAGTGAATGCAAAT, the PBM binding z-score was found to be 0.103.
The value for CTTCGGAGGACAGAAGGTCAGAGCTGTCCGCTTT was -0.00556; that for CCAGACAGGTGTAAGGTAACTCAGTCTGGTACGC was 0.0922; that for CAAACTAGGTCCAGGTCAAAGTCGGTTTGTGCCA was 1.62.
The value for CCTAGTTGGTCGAGGTCACACACGCTATAGGTAC was 2.64.
The value for TCTTGTTGATCAGCAGGTTAAGAAAGCTGGCCAA was 0.635.
As to CGTCAAAGTTCAAGATAACGTAACAGAAAGCAGC, the PBM binding z-score came out at 4.52.
In turn, CAAACTAGGCCAAAGGTCAAAGTCGAGCCAACCA gave a PBM binding z-score of 1.38.
The value for TCTCGGAGGACACGAAAGGTCGGAGCTCGACATC was 1.02; that for CGTCCAAGGTCTGCAGGTCAGTGAAAGCGACGTG was 0.0779.
In turn, CCAGACAGGTGGAAGGTAACTCAGTCTGGTACGC yielded a PBM binding z-score of -0.527.
The value for ACAGACAGGAGATGAAGGTAACTCAGGCTATCAT was -0.203.
To CCAGACAGGCGAAAGGTAACTCAGTCTGGTACGC belongs -0.267; to CGTCCAAGGTCAATGCTAGGTCAGTGTAAGCATT, 3.74.

Source of the values: the supplement of paper PMC6555819.
